uPA generation: cell surface uPA generation inhibition; cell surface uPA generation assay, qHTS; Potency, µM (series often up to 38.3 µM), for inactives: at the top dose activity change, negative = inhibition, hits mostly inhibitors; actives 0.31% (n = 330,000); AID 540303; active = well fitted inhibition curve with a large enough effect; inconclusive = small, poorly fitted or top-dose-only effect; inactive = no such curve, though single readings can be large or run the other way; tested in mouse RAW 264.7 cells; also: potency is read from the fitted curve at half-maximal effect; nearly all actives have a fitted effect of over 55% in size
DT40 TDP1 no CPT: qHTS for Inhibitors of human tyrosyl-DNA phosphodiesterase 1 (TDP1): qHTS in cells in absence of CPT; DT40 Tdp1-/- hTDP1 cells, no CPT, ATP luminescence, 48 h; Potency, µM (titrated, usually from 46.2 µM), without a hit: top-dose activity change, negative = growth inhibition, actives largely listed as inhibitors; actives 15% (n = 420,000); AID 686978, 2013; also: potency is read from the fitted curve at half-maximal effect; nearly all actives have a fitted effect of over 55% in size
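Growth kinetics read by CellTiter-Glo luminescence after ≥48 hr at 37 °C. Cells: DT40 Tdp1-/- stably carrying human TDP1, 400 per well, compound exposure in the absence of CPT (DMSO vehicle).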
HT1080NT lethal: kills 2HG-producing HT-1080-NT fibrosarcoma cells | HT-1080-NT fibrosarcoma viability, CellTiter-Glo ATP luminescence, 48 h | AID 686970 | Potency, µM (series often up to 46.1 µM), for inactives: top-dose activity, negative = less viability, most hits filed as cytotoxic | actives 1.6% (n = 360,000);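 also: NT is the 2HG producing partner of a matched IDH1 knockdown line; potency is read from the fitted curve at half-maximal effect; 0% = DMSO-treated cells and -100% = media-only wells without cells; nearly all actives have a fitted effect of over 55% in size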
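HT-1080-NT fibrosarcoma cells (2HG-overproducing), 750 cells/well in RPMI with 5% FBS, dosed after 2 h and incubated 48 h at 37C. CellTiter-Glo luminescence normalized to DMSO and no-cell wells; concentration-response curves fitted and classed.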
IL-1B inflam inh: blocks inflammasome-driven IL-1 beta release. THP-1 LPS/ATP IL-1B secretion, AlphaLISA, 16 h; hits give low values. activity change, % at 57.5 µM. actives 4.7% (n = 360,000). AID 743279; in the data active = activity change below about -50%; inconclusive = mostly about -30% to -49%
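THP-1 cells pretreated 1 hr with compounds (up to 57.5 uM final), then stimulated with LPS (250 ng/mL final) plus ATP (1.25 mM final); secreted IL-1B measured by AlphaLISA after 16 hr, decreased signal indicating inhibition.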
DT40 TDP1 CPT: DT40-hTDP1 cell growth loss with CPT. chicken DT40 Tdp1-/-;hTDP1 cells + 20 nM CPT, ATP luminescence, 48 h. Potency, µM (titrated, usually from 46.2 µM), inactives show at the highest dose activity change, negative = growth inhibition, most hits filed as inhibitors. actives 12% (n = 420,000). AID 686979; also: potency is read from the fitted curve at half-maximal effect; nearly all actives have a fitted effect of over 55% in size
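Chicken DT40 Tdp1-/- cells stably complemented with human TDP1 were seeded at 400 cells/well in medium containing 20 nM camptothecin, exposed to pin-transferred compounds, and grown at 37 °C for at least 48 hr. Viability was read as ATP luminescence.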
HT1080 IDH1KD tx: HT-1080 IDH1 knockdown cell toxicity (counter line); HT-1080 IDH1 knockdown viability, ATP luminescence, 48 h; Potency, µM (titrated, usually from 46.1 µM), for inactives: at the highest dose activity, negative = toxicity, usual class: cytotoxic; actives 2% (n = 360,000);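 also: potency is read from the fitted curve at half-maximal effect; 0% = DMSO wells and -100% = cell-free medium wells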
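HT-1080-IDH1KD cells (IDH1 knocked down), 750/well in RPMI with 5% FBS, treated with compound 48 h at 37 degrees C. Viability by CellTiter-Glo luminescence, normalised to DMSO and no-cell wells; concentration-response curves classed.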
Starred values were filed as active, the others as inactive; ? = inconclusive; · = no result shown; [ ] = another dose, or the depositor's remark. Shown are actives, neighbours in structure and some others; about 19% of the full set was active somewhere. Unless noted, calls follow the shape of the dose curve; as a rule, active = well fitted curve in the direction sought with a large enough effect; inconclusive = small, poorly fitted or top-dose-only effect, or another doubt; inactive = no such curve, though single readings can be large; an effect the other way counts as inactive or inconclusive. Unless noted, % is scaled to controls: 0 for no effect and ±100 for the full control effect.

SMILES	uPA generation	DT40 TDP1 no CPT	HT1080NT lethal	IL-1B inflam inh	DT40 TDP1 CPT	HT1080 IDH1KD tx
Cc1cccc(Cn2nnc3c(=O)[nH]c(C4CCCN(C(=O)c5ccc(C(C)(C)C)cc5)C4)nc32)c1 (configuration not stated)	·	21µM*	·	·	?	·
Cc1cccc(NC(=O)C(=O)NCC2CCCN2S(=O)(=O)c2cccs2)c1 (configuration not stated)	·	8.2µM*	-3%	24	13µM*	-20%
O=C(CCOc1ccccc1)Nc1ccnn1C1CCN(Cc2ccc(O)cc2)CC1	-1%	-7%	-20%	-16	-1%	-4%
COc1coc(C(O)C[N+](=O)[O-])cc1=O (configuration not stated)	1%	?	-2%	26	29µM*	1%
O=[N+]([O-])c1cc(S(=O)(=O)Nc2ccccc2)ccc1N1CCN(c2ccccc2)CC1	-4%	?	?	-64*	?	?
CCOC(=O)c1c(C)[nH]c(C(=O)N/N=C/c2cc([N+](=O)[O-])ccc2O)c1C	5%	6.5µM*	-26%	96	6.5µM*	?
COc1cccc2c1C(=O)CC1C2CCC2CC(=O)CCC21C (configuration not stated)	-4%	7%	0%	5	16%	7%
N#Cc1cccc(NC(=O)N2CC[C@@]3(CCCN(S(=O)(=O)c4ccccc4)C3)C2)c1	·	21µM*	·	·	?	·
CCc1noc(C)c1C(=O)OCC(=O)NC(=O)c1ccccc1	5%	15%	0%	-2	11%	10%
Cc1ccc(NC(=O)COc2ccccc2C(N)=O)cc1S(=O)(=O)N1CCCCCC1	-27%	3.7µM*	-13%	-55*	4.1µM*	-22%
COc1ccc2nc(SCC(=O)N(C)CC(=O)Nc3ccc(F)cc3)[nH]c2c1	0%	-6%	0%	21	2%	7%
COc1ccc(CC(=O)Nc2cccc(-c3cn4ccccc4n3)c2)cc1	-5%	?	5%	-9	?	3%
CN(C)CCNc1ncnc2oc(-c3ccccc3)c(-c3ccccc3)c12	-15%	?	-6%	-70*	?	-3%
CCOC(=O)c1cc2c(ccn2C)n1CC(=O)N(Cc1ccccc1)c1ccccc1	-5%	?	-9%	-72*	23µM*	-16%
CCN(CC)CCCNC(=O)c1ccc2c(c1)N(Cc1c(F)cccc1Cl)C(=O)c1ccccc1S2	·	15µM*	·	·	?	·
O=C(Cc1cccc(C(F)(F)F)c1)Nc1ccc(S(=O)(=O)N2CCCC2)cc1	-3%	?	5%	?	?	-1%
Cc1cc(OC(C)C(=O)NCCc2c[nH]c3ccccc23)c2c(C)cc(=O)oc2c1 (configuration not stated)	-6%	?	-5%	-21	16µM*	-1%
COCCNC(=O)c1ccc2c(c1)NC(=O)C(CS(=O)(=O)Cc1ccc(F)cc1Cl)N2 (configuration not stated)	·	-12%	·	·	-12%	·

High-throughput results as filed in PubChem BioAssay.
